# Inconclusive results are not listed. Calls of active or inactive are those of the source. Calls come from the whole dose curve; as a rule, active = well fitted inhibition curve with a large enough effect; inconclusive = small, poorly fitted or top-dose-only effect; inactive = no such curve, though single readings can be large or run the other way.
# Target: Peptidyl-prolyl cis-trans isomerase NIMA-interacting 1 (Homo sapiens) (UniProt Q13526)
# Experiment: qHTS Assay to Find Inhibitors of Pin1: Hit Validation using Tamra Binding
# Details: Pin1 Tamra-peptide displacement, fluorescence polarization, 10 min
# From the text: The unique chemical properties of Pro allow for the adoption of two completely distinct amide bond conformations (cis and trans). Peptidyl-prolyl cis/trans isomerases (PPIases) are evolutionary conserved enzymes that catalyze cis/trans isomerization of peptidyl-prolyl peptide bonds. Distinct from all other PPIases such as cyclophilins and FK506-binding proteins (FKBPs), Pin1 binds a subset of phos.Ser/Thr-Pro-containing proteins using its protein-targeting WW domain and isomerizes only specific phos.Ser/Thr-Pro bonds, which cannot be effectively catalyzed by other known PPIases. […] The goal of this screen is to find small-molecule inhibitors of Pin1 using a fluorescence polarization competition assay.In the primary screen, a HiFluor-488-labeled peptide binds to the active site of Pin1 and can be displaced by compounds. […] To validate the hits using a different read-out, this Tamra binding assays was used against all the hits identified from the primary screen. […]
# Briefly, 2 uL of Pin1 (all columns but column 3, which just receives buffer and serves as negative control) are dispensed into Greiner black solid bottom 1536-well assay plates. […] Finally, plates are transferred to a ViewLux high-throughput CCD imager (PerkinElmer), wherein end-point measurements of fluorescence polarization are acquired. […]
# Peptidyl-prolyl cis-trans isomerase NIMA-interacting 1 (Homo sapiens), sequence (Q13526 whole entry, looked up): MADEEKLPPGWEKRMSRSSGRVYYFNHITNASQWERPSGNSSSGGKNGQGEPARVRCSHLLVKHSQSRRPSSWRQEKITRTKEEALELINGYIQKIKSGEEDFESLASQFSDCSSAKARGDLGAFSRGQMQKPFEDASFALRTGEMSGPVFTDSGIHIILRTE
compound,measurement,value
Cc1cc2c(C(C)C)c(O)c(O)c(C=O)c2c(O)c1-c1c(C)cc2c(C(C)C)c(O)c(O)c(C=O)c2c1O,Potency,1.69 µM (active)

# Source: PubChem BioAssay AID624312 (National Center for Advancing Translational Sciences (NCATS), 2012)
